# NPC1 promoter act: qHTS Assay for NPC1 Promoter Activators; 320,000 compounds, 2.4% hits; AID 485313, 2010; Huh7 NPC1 promoter luciferase reporter, 24 h; Potency, µM (series often up to 9.22 µM), for inactives: at the top dose activation, hits mostly activators; also: % of control where 0% means no effect; nearly all actives have a fitted effect of over 60% in size
#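 Stable NPC1-promoter luciferase Huh7 line; cpd (DMSO) 24 h, 37 °C, 5% CO2; Amplite luciferase reagent 10 min RT; luminescence readout. qHTS format.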
# FLuc counter: qHTS profiling assay for firefly luciferase inhibitor/activator using purifed enzyme and Km concentrations of substrates (counterscreen for miR-21 project). Luciferin 4-monooxygenase (Photinus pyralis), P08659. Potency, µM (titrated, usually from 57.5 µM), inactives show at the top dose activity change, negative = inhibition, most hits filed as inhibitors. purified FLuc, Km substrates, luminescence inhibition. 360,000 compounds, 6.9% hits;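 also: plate controls were vehicle for no effect and reference inhibitor for full effect; nearly all actives have a fitted effect of over 55% in size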
# Target sequence (P08659 whole entry, looked up): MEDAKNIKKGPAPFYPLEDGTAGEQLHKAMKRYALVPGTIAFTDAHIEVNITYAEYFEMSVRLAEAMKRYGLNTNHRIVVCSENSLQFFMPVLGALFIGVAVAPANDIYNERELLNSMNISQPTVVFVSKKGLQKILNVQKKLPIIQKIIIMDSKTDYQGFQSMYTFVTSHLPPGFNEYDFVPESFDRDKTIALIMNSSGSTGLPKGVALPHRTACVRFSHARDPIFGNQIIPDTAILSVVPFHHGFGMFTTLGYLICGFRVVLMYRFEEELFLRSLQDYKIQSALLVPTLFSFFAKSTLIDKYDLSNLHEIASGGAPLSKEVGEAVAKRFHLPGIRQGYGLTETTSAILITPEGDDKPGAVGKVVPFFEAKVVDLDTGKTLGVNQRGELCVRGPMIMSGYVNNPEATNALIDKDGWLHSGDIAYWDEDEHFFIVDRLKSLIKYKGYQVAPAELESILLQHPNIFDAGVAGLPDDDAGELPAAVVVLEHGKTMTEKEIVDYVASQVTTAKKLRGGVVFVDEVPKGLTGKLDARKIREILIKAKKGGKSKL
#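 Biochemical qHTS of compounds, final roughly 60 µM downward over six points, against 10 nM purified firefly luciferase using Km concentrations of substrates (10 uM D-luciferin, 10 uM ATP) in Tris acetate pH 7.5 buffer; luminescence output.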
# SMN2 splice enh: qHTS Assay for Enhancers of SMN2 Splice Variant Expression. Potency, µM (series often up to 46.1 µM), without a hit: at the top dose activity change, positive = activation, hits mostly activators. HEK293 SMN2-luciferase splicing reporter, luminescence, 30-36 h. 210,000 compounds, 2.8% hits. AID 1458, 2008; also: % of control where 0% means no effect; nearly all actives have a fitted effect of over 55% in size
#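 HEK293 cells carry an SMN2 minigene-luciferase reporter in which exon 7 inclusion puts luciferase in frame. Cells were seeded at 2000 cells/well, attached for 10-12 hours, then exposed to compounds for 30-36 hours at 37C before ONE-Glo luminescence.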
# ELG1 DNA repair: qHTS screen for small molecules that inhibit ELG1-dependent DNA repair in human embryonic kidney (HEK293T) cells expressing luciferase-tagged ELG1 | HEK293T ELG1-luciferase reporter, luminescence, 16 h; DNA damage induced by 5-fluorouridine | AID 504467, 2011 | Potency, µM (titrated, usually from 46.1 µM), without a hit: at the highest dose activity change, negative = inhibition, actives largely listed as inhibitors | 330,000 compounds, 2.3% hits; also: % is scaled to controls: 0 for no effect and ±100 for the full control effect; nearly all actives have a fitted effect of over 55% in size
#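 HEK293T cells expressing luciferase-tagged ELG1 (2,000/well) received 5-Fluorouridine plus compound or DMSO for 16 hr at 37 °C. Luciferase was read by ONE-Glo luminescence after 30 min at room temperature.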
# ELG1 genotoxic: qHTS screen for small molecules that induce genotoxicity in human embryonic kidney (HEK293T) cells expressing luciferase-tagged ELG1. HEK293T ELG1-luciferase reporter, luminescence, 16 h. Potency, µM (doses to about 46 µM), for inactives: at the top dose activity change, positive = activation, most hits filed as activators. 330,000 compounds, 1.3% hits. AID 504466, 2011; also: % of control where 0% means no effect; nearly all actives have a fitted effect of over 60% in size
#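 Cells (2,000/well) expressing the ELG1-luciferase fusion are dosed by pin tool and kept 16 hr at 37 °C, 5% CO2. Signal comes from ONE-Glo luciferase reagent after 30 min at room temperature.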
# Rab9 promoter act: qHTS Assay for Rab9 Promoter Activators | AID 485297, 2010 | Huh7 Rab9 promoter-luciferase reporter, luminescence, 24 h | 320,000 compounds, 2.8% hits | Potency, µM (series often up to 9.22 µM), for the others: at the top dose activation, negative = inhibition, hits mostly activators; also: % of control where 0% means no effect; nearly all actives have a fitted effect of over 60% in size
#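 Stable Rab9-luc Huh7, 1500 cells/well, 2 h settle; cmpd in DMSO, 24 h, 37 °C/5% CO2; luciferase reagent 10 min RT; luminescence.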
# * = called active by the depositor; ? = inconclusive; . = no result given; [ ] = dose if it differs, or a comment. Sampled rows, rich in hits. Any-hit rate of the full collection: about 9.2%. Calls follow the shape of the dose curve; as a rule, active = well fitted curve in the direction sought with a large enough effect; inconclusive = small, poorly fitted or top-dose-only effect, or another doubt; inactive = no such curve, though single readings can be large; an effect the other way counts as inactive or inconclusive. Potency is read from the fitted curve at half-maximal effect.
SMILES,NPC1 promoter act,FLuc counter,SMN2 splice enh,ELG1 DNA repair,ELG1 genotoxic,Rab9 promoter act
O=C(c1ccccc1)c1ccc2nc(N3CCN(C(=O)c4ccco4)CC3)c3nncn3c2c1,-2%,-12%,-11%,21µM*,-13%,2%
COc1ccc(NC(=O)n2nc(OC(=O)c3cccs3)cc2N)cc1,12%,17µM*,.,?,?,13%
Nc1c(C(=O)Nc2ccc(Br)cc2)sc2nc(-c3ccco3)ccc12,23%,?,-29%,8%,2%,-4%
CCOC(=O)C1(Cc2cccc(OC)c2)CCCN(C(=O)c2cc(C)on2)C1 (stereo not given),?,12µM*,.,?,?,3.2µM*
N=c1oc2ccc(Br)cc2cc1C(=O)NC1CCCCCC1,0%,2%,.,11%,-8%,0%
COc1cccc(/C=C2\CCC(C3CCCC3)C2=O)c1 (stereo not given),?,1.7µM*,.,?,?,?
COc1ccc(NC(=O)c2ccccc2NC(=O)COc2ccccc2)cc1,-2%,-1%,19%,6%,17%,2%
CCN1C(=O)c2cccc3c(NC(=O)c4ccc(OC)c(OC)c4)ccc1c23,-3%,4%,.,?,15µM*,-4%
CCOC(=O)N1CCN(C(=O)c2cc(-c3ccncc3)nc3ccccc23)CC1,-19%,2%,.,?,0%,-14%
O=[N+]([O-])c1cccc(-c2ccc(/C=N/Nc3nc(N4CCCCC4)nc(N4CCCCC4)n3)o2)c1,-4%,-7%,-37%,?,-7%,3%
O=C(Nc1ccccc1C(=O)N/N=C/c1ccccc1)c1ccco1,?,2.7µM*,.,?,-3%,28%
O=C(CSc1nc2ccccc2o1)Nc1ccccc1,3%,?,23%,19%,21µM*,-1%
Cc1ccc(C(=O)N/N=C\c2sccc2C)cn1,?,17µM*,?,?,?,?
Nc1ccc2nn(-c3ccccc3)nc2c1,1.6µM*,3.8µM*,.,?,?,1.6µM*
Cc1ccc(NC(=O)Nc2cn(C)c(=O)c3ccccc23)c(Cl)c1,.,1%,.,.,.,.
COc1cc(/C=N/NC(=O)c2ccncc2)ccc1OCc1cnc(Cl)s1,0%,3%,13µM*,?,17%,-2%
Cn1nc(C(=O)OCC(=O)Nc2ccc(SC(F)F)cc2)c2ccccc2c1=O,.,.,.,-8%,2%,.
COc1ccc(C)cc1-n1nnc(S(=O)(=O)c2ccc(C)cc2)c1C,.,-5%,-1%,.,.,.
COc1ccc2oc(C(=O)OCC(=O)N3CCN(S(=O)(=O)c4ccccc4)CC3)c(C)c2c1,-2%,4%,.,-15%,-2%,-1%
Cc1ccc(C)c(NC(=O)N2CCC(CN3CCOCC3)CC2)c1,.,-3%,.,.,.,.
CC(C)CCCC(C)C1CCC2C3CC=C4CC(O)CC[C@@]4(C)C3CC[C@@]12C (stereo not given in full),.,.,-6%,.,.,.
c1cncc(-c2ccc3ncnc(NCc4ccc5c(c4)OCO5)c3c2)c1,1%,3%,.,?,-4%,1%
C/C(=N\NC1=NCCN1)c1ccc(Cl)cc1,-4%,3%,.,1%,0%,-3%
Cc1ccc(C)c(N(CC(=O)NC2CCCC2)C(=O)c2cc3cc4cc(C)ccc4nc3s2)c1,-3%,1%,2%,1%,-6%,-3%
Cn1c(-c2ccc3ccccc3n2)[n+](C)c2ccccc21,-12%,21µM*,.,?,-3%,-31%
SMILES,NPC1 promoter act,FLuc counter,SMN2 splice enh,ELG1 DNA repair,ELG1 genotoxic,Rab9 promoter act
O=C(c1ccc(N2CCCC2=O)cc1)N1CCN(c2ccccc2)CC1,-5%,-2%,-5%,6%,0%,0%
Cc1cc(C)c(C#N)c(N2CCN(C(=O)C3COc4ccccc4O3)CC2)n1 (stereo not given),0%,0%,.,?,-3%,0%
COc1cc(/C=N/Nc2ccc(C(=O)O)cc2)ccc1O,?,1.9µM*,?,?,?,?
CCOc1ccc(NC(=O)CN(C)C(=O)c2ccc3c(c2)C(=O)N(CCC(C)C)C3=O)cc1OCC,-4%,4%,.,-26%,-6%,0%
CCCCNC(=S)N/N=C/c1sccc1C,10%,-13%,25%,1%,3%,0%
Cc1ccc(NC(=O)C2CCN(c3nc(-c4ccc(C(C)C)cc4)no3)CC2)c(Cl)c1,.,21µM*,.,.,.,.
O=C(COC(=O)/C=C/c1ccc(C(F)(F)F)cc1)NCC1CCCCC1,0%,1%,.,17%,5%,-7%
CC(C)CC(=O)Nc1nnc(-c2ccco2)s1,?,?,26%,?,16µM*,2.5µM*
COc1ccc(CC(=O)N(Cc2nc(-c3ccc(C)cc3)no2)C(C)C)cc1,.,-1%,-36%,.,.,.
NC(=O)COc1ccccc1,-4%,0%,.,-10%,-3%,-5%
COc1ccccc1CC(NC(C)=O)C(=O)NC1CCN(S(=O)(=O)c2ccccc2)CC1 (stereo not given),0%,1%,.,20%,1%,-3%
O=C(COc1ccccc1)NC1=NCCS1,-5%,7.6µM*,-28%,?,15µM*,-2%
CCOC(=O)c1cccc(NC(=O)Nc2ccc(OCC)cc2)c1,1.8µM*,2.7µM*,10µM*,?,-17%,2.8µM*
Cc1c(C(=O)NCc2ccccc2)oc2ccc(S(=O)(=O)N3CCC4(CC3)OCCO4)cc12,0%,0%,-37%,4.1µM*,-33%,-11%
CN1CCN(c2nc(-c3cccnc3)nc3ccccc23)CC1,-3%,-1%,-7%,?,?,-8%
Cc1ccccc1OCCCSc1nc2ccccc2[nH]1,0%,24µM*,.,-10%,0%,3%
O=C(NCc1cccc(F)c1)c1ccc(NC(=O)c2nsc3ccccc23)cc1,.,4.8µM*,.,.,.,.

# Screening data (PubChem)
